ALDH1A1 inh = inhibitors of human aldehyde dehydrogenase 1A1 | Purified ALDH1A1, NADH fluorescence, propionaldehyde substrate | Potency, µM (series often up to 75.3 µM), without a hit: top-dose activity, negative = inhibition, actives largely listed as inhibitors | 220,000 compounds, 7.3% hits;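 further: potency means the concentration at half of the fitted maximal effect; plate controls were no enzyme wells and a reference inhibitor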
Target sequence (P00352 whole entry, looked up): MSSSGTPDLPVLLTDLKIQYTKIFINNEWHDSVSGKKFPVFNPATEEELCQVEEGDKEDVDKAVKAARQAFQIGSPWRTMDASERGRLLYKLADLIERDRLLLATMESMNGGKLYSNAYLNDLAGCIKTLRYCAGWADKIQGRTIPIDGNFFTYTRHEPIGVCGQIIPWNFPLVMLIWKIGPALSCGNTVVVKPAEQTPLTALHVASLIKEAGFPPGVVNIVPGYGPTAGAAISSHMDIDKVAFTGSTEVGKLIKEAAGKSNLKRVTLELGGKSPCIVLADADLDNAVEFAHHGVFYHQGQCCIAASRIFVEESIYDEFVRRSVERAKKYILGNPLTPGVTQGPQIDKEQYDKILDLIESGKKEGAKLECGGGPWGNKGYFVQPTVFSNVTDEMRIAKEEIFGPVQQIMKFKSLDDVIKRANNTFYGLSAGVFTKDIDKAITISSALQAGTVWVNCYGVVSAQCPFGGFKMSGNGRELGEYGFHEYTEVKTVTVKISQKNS
HPGD block = HPGD (human) dehydrogenase inhibition. P15428. purified HPGD, NADH fluorescence kinetic, PGE2 substrate. Potency, µM, without a hit: at the top dose activity change, negative = inhibition, most hits filed as inhibitors. 150,000 compounds, 4.3% hits; further: potency means the concentration at half of the fitted maximal effect
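20 nM HPGD preincubated 15 min at room temperature with compound in 50 mM Tris-HCl pH 8, 0.01% Tween 20. Started with 1 mM NAD+ and 30 uM prostaglandin E2; NADH fluorescence (360/450 nm) read 5 times over 30-s intervals, last minus first.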
IMPase inh = IMPase inhibition in cells; CHO-M1 cells, IP1 accumulation, HTRF TR-FRET ratio; inhibition (IP1 accumulation), % at 46.1 µM; 120,000 tested, under 10 active; P97697; AID 901; active means well fitted curve in the direction sought with a large enough effect in the signal ratio, not every such curve was filed as active; inconclusive means small, poorly fitted or top-dose-only effect, or a change in a side signal; inactive means no such curve, though single readings can be large or run the other way; the % refers to the signal ratio;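 further: cells stimulated with carbachol in lithium chloride buffer; plate controls were DMSO basal wells for no effect and reference inhibitor wells for full effect; higher means more IMPase inhibition seen as more IP1 and lower FRET ratio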
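Carbachol-driven Gq signalling in CHO-M1 cells (2000/well) generates IP1. Compounds that block IMPase raise IP1 and so reduce the FRET signal from Eu-anti-IP1 and d2-IP1 after a 10 min room-temperature lysis.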
Starred values were filed as active, the others as inactive; ? = inconclusive; . = no result shown; [ ] = remark or other dose. A selection: hits, their analogues and other compounds. The true share with any hit is near 9%. Unless noted, the call rests on the fitted dose curve; in most records, active means well fitted inhibition curve with a large enough effect (not every such curve was filed as active); inconclusive means small, poorly fitted or top-dose-only effect, or another doubt; inactive means no such curve, though single readings can be large or run the other way. Unless noted, on the % scale 0 is the no-effect control and ±100 the full control effect.

SMILES	ALDH1A1 inh	HPGD block	IMPase inh
CCCCCC(=O)N1c2ccccc2C(C)(c2ccccc2)CC1(C)C (stereo not drawn)	.	.	0
COC(=O)C(=C/C(C)=C/c1cccnc1)C(=O)OC	-7%	.	.
COc1ccc2c(c1)NC1(O)c3ccccc3C(=O)C21O (stereo not drawn)	4%	-3%	-12
CCN=C(NCC)SC1CC(=O)N(c2ccc(OCC)cc2)C1=O (stereo not drawn)	-10%	.	.
CSc1ccc(S(=O)(=O)NCCSC(C)(C)C)cc1	7.9µM*	-12%	-1
Cc1nn(-c2ccccc2)c(N)c1C1(O)C(=O)N(C(C)C)c2ccccc21 (stereo not drawn)	?	-2%	.
Cc1n[nH]c(C)c1C(=O)CC1(O)C(=O)N(CCc2ccccc2)c2ccc(Cl)cc21 (stereo not drawn)	?	1%	-14
O=c1cc(N2CCNCC2)oc2c(-c3ccccc3)cccc12	-10%	-13%	.
Cc1ccnc(NC(=O)CCC(=O)N(CC(=O)NC2CCCCC2)c2ccc3c(c2)OCO3)c1	0%	-14%	-8
CCCN1Cc2cccc(C(=O)NCCCOC(C)C)c2C1=O	22µM*	-10%	7
N#C/C(=C\c1ccccc1)C(=O)N(c1ccccn1)C1CCCCC1	-19%	-1%	.
Cc1ccc(/C=c2/sc3n(c2=O)CCCN=3)o1	3.5µM*	-27%	9
O=C(CN1CCCC1)Nc1ccc(F)cc1	25µM*	.	.
O=C(CN1CCC(NC(=O)c2ccc(Br)cc2)CC1)NCc1cccs1	-3%	.	.
CCOCN(C(=O)CSc1nc2ccccc2[nH]1)c1c(C)cccc1CC	.	.	17
O=C(Nc1ccc(F)cc1)Nc1cc(S(=O)(=O)N2CCOCC2)ccc1N1CCCC1	4%	.	.
CCOc1cc(/C=N/NC(N)=O)ccc1OCC(=O)Nc1ccc(C)c(C)c1	-15%	.	.
CCCCOc1ccc(C2c3c(oc4ccccc4c3=O)C(=O)N2c2nc(C)c(C(=O)OCC)s2)cc1OC (stereo not drawn)	.	.	-3
CCOc1cc(CNc2ccc(S(N)(=O)=O)cc2)cc(Cl)c1OC	6%	-3%	.
Cc1ccc(Nc2nnc(-c3ccc(N4CCOCC4)c([N+](=O)[O-])c3)c3ccccc23)cc1	?	-16%	.
O=C(O)Cn1cc(C(=S)N2CCOCC2)c2ccccc21	19µM*	18µM*	-6
CCCCCNCc1cccc(Br)c1	1%	-2%	-7
[O-]/[N+](=C\c1cccc(Br)c1)c1ccccc1	0.32µM*	.	.
CC(CCc1ccccc1)NC(=O)CN1CCN(Cc2ccccc2)C1=O (stereo not drawn)	-3%	-2%	9
CC1(C)Cc2nc3sc4c(N(CCO)CCO)ncnc4c3cc2CO1	?	?	-2
SMILES	ALDH1A1 inh	HPGD block	IMPase inh
Cc1ccc(NC(=O)Cn2ccc([N+](=O)[O-])n2)cc1Cl	4%	.	.
C=CCN1C(=O)C2C(C(=O)NC)C3(C)C=CC2(O3)C1C(=O)NCc1ccc(OC)cc1 (stereo not drawn)	4%	-4%	-7
CCOC(=O)c1ccccc1NC(=O)CN(c1ccccc1)S(=O)(=O)N(C)C	28µM*	-5%	?
Cc1ccc(CNC(=O)CCCNS(=O)(=O)c2cccc3nonc23)cc1	7.1µM*	-12%	17
O=c1c(Cl)c(Nc2cccc(Cl)c2)cnn1-c1nc2ccccc2s1	-11%	-6%	.
CC(C)CO/N=C1/C[C@@H](O)[C@@H](O)[C@@H]2[C@@H]3C(=O)N([C@@H](C)c4ccccc4)C(=O)[C@H]3CC[C@H]12	2%[13.5 µM]	.	.
Cc1ccc(CSCC(=O)N/N=C/c2cccc(OC3CSC3)c2)cc1	1%	-21%	.
NC(CSCC(=O)O)C(=O)O (stereo not drawn)	10%	-9%	.
Cn1c(=O)cc(SCC(=O)NCCC2=CCCCC2)c2ccccc21	?	7.1µM*	.
CCOC(=O)C(=O)Nc1cc([N+](=O)[O-])ccc1C	?	-4%	12
Cc1ccccc1C(=O)Nc1ccc2c(c1)OCO2	-5%	18µM*	12
CC1(C)Cc2c(C#N)c(OCC(=O)c3ccc(Cl)cc3)nc(-c3ccoc3)c2CO1	0.4µM*	.	8
O=C(NCc1cccnc1)C1CCCN(S(=O)(=O)c2ccccc2)C1 (stereo not drawn)	-5%	-7%	6
Cc1ccc2nc3sc(C(=O)N4CCCc5ccccc54)c(N)c3cc2c1	-4%	-13%	-4
S=c1[nH]nc(-c2ccco2)n1/N=C/c1ccc(Cl)cc1Cl	?	2.2µM*	-1
O=C(COc1ccccc1O)Nc1ccccc1Cl	?	18µM*	-2
COc1cc(C(=O)OCc2cc3ccccc3[nH]c2=O)cc(OC)c1OC	0%	-26%	-5
CCN(CC)C(=O)c1sc2nc(-c3cccs3)cc(-c3cccs3)c2c1N	20µM*	.	.
CCN(CC)C(=O)c1cc(-c2ccccc2OC)on1	14µM*	?	9
O=C(C1CCN(Cc2ccccc2)CC1)N1CCCC1	-5%	-11%	-3
Oc1ccc2c(c1-c1c(O)c(Br)cc3c1CCCC3)CCCC2	2%	-17%	.
CC(=O)N1CCC2(CCN(Cc3nccs3)CC2)CC1	1%	-5%	.
CC(C)c1ccc(N(C(=O)c2csnn2)C(C(=O)NC(C)(C)C)c2cccnc2)cc1 (stereo not drawn)	0.71µM*	.	.
C=CCc1ccc(OCCOCCNCCCC)c(OC)c1	?	-6%	10
O=C(NCc1ccco1)c1ccc([N+](=O)[O-])o1	-3%	.	.
SMILES	ALDH1A1 inh	HPGD block	IMPase inh
Cc1ccc(NC(=O)CN2C(=O)S/C(=C\c3cc(C)n(-c4ccc(C(=O)O)cc4)c3C)C2=O)cc1	14%	.	.
O=C(CSCc1ccc(Cl)cc1)N1CCOCC1	8%	-2%	.
CCCCCCC(=O)Nc1ccc(C(=O)N2CCCC2)cc1	?	4µM*	-7
O=C(c1cc2cc(Cl)ccc2oc1=O)N1CCCC1	-10%	-21%	-6[0.369 µM]
O=C(c1cccs1)N1CCN(C(=O)C(c2ccccc2)c2ccccc2)CC1	?	-9%	2
COCCSc1ccccc1C(=O)Nc1cc(C)ccn1	8%	-2%	-1
COc1ccc(-c2nc(NC(=O)CCNC(=O)c3ccco3)sc2C)cc1	4%	.	.
COC(=O)c1ccc2c(=O)n(CC3CCCO3)c(SCC(=O)Nc3ccccc3Cl)nc2c1 (stereo not drawn)	16%	-9%	-9
CSc1nc2ccc(NS(=O)(=O)c3cccc(Cl)c3Cl)cc2s1	?	16µM*	-1
COc1cccc(C(=O)Nc2nc(C)cs2)c1	8%	?	-3
O=[N+]([O-])c1ccc(N2N=C(c3ccco3)CC2c2ccccc2)cc1 (stereo not drawn)	10µM*	-19%	10
COc1ccc(CCN2C(=O)NC(NS(=O)(=O)c3ccc(NC(C)=O)cc3)(C(F)(F)F)C2=O)cc1OC (stereo not drawn)	13%	.	.
CCN1C(C)=C(C(=O)OC)C(c2ccccc2)N2C(=O)[C@@]3(C(=O)OC)O[C@@]12C1C(=O)CCCC13 (stereo partly drawn)	-1%[13.5 µM]	.	.
COC(=O)Cc1cc(=O)[nH]c(/N=C(\N)Nc2ccc(C(C)C)cc2)n1	3%	.	.
CCOC(=O)Cn1nnnc1C(C(C)C)N(Cc1cc2c(C)cc(C)cc2[nH]c1=O)C1CCCC1 (stereo not drawn)	3.5µM*	-24%	-12

Screening data as filed in PubChem BioAssay.
